Assay results as given in PubChem BioAssay (Tox21).
Results filed as inconclusive are left out. Unmarked numbers belong to inactive results. Calls follow the shape of the full dose curve.

assay: qHTS assay to identify small molecule agonists of H2AX - cell viability counter screen (AID 1224847); settings: CHO-K1 viability, CellTiter-Glo luminescence, 3 h; series mostly up to 154 µM; activity change, negative = cytotoxicity: at the top concentration; also: top concentration of the series differs between compounds; nearly all actives have a fitted effect of over 30% in size
Text: National Center for Advancing Translational Sciences [NCATS]
NIH Chemical Genomics Center [NCGC]
U.S. Environmental Protection Agency [EPA]
National Institutes of Environmental Health Sciences [NIEHS]
National Toxicology Program [NTP]
U.S. Food and Drug Administration [FDA]
HTRF phospho-H2AX (Ser139) assay (Cisbio Bioassays, US) enables the quantitative detection of the histone variant H2AX when phosphorylated on serine 139. When double-stranded DNA breaks, either by ionizing radiation or endogenous physiological processes, H2AX becomes phosphorylated at Ser139. This phospho-Ser139 serves as a sensitive biomarker for the detection of such breaks, localizing the site of DNA repair. So, HTRF phospho-H2AX Ser139 is a pertinent assay to study genome stability, the cell cycle, DNA repair, and it serves as a biomarker for cancer, and to understand aging. Wild type CHO-K1 cells were used to identify the inducers of Phospho-H2AX Ser 139 from the Tox21 compound collections. Also cytotoxicity of the Tox21 10K compound library against the CHO-K1 cell line was tested by measuring the cell viability using CellTiter-Glo assay (Promega, Madison, WI).
Tox21 Assay Protocol Summary:
The CHO-K1 cells suspended in culture medium containing 10% FBS were dispensed at 1000 cells/ 3 ul/well in 1536-well white wall/solid bottom plates (Greiner Bio-One North America, NC) using a Multidrop Combi (Thermo Fisher Scientific Inc., Waltham, MA). After the assay plates were incubated at 37C overnight, 23 nl of compounds at 15 concentrations (from 5-48 columns) or positive control (from 1 to 4 columns) were transferred to the assay plates using a Pintool station (Wako, San Diego, CA) into each well resulting in a final DMSO concentration of 0.76%. After 3hr incubation at 37C, 3 uL/well CellTiter-Glo luminescent cell viability reagent (Promega Corporation, Madison, WI) was added using a Flying Reagent Dispenser (FRD) (Aurora Discovery, CA). After incubation at room temperature for 30 min, the luminescence intensity was read using a ViewLux plate reader (PerkinElmer, Waltham, MA).
% is scaled to controls: 0 for no effect and ±100 for the full control effect.

SMILES	activity change, negative = cytotoxicity
O=c1[nH][nH]c2ccccc12	2.25%
Cc1c(N=C=O)cccc1N=C=O	1.14%
CCCCOC(=O)C(C)Oc1ccc(Oc2ccc(C(F)(F)F)cn2)cc1 (stereo not given)	-0.058%
O=C(O)CCc1nc2ccccc2[nH]1	-0.115% [at 70.9 µM]
CC1(COc2ccc(CC3SC(=O)NC3=O)cc2)CCCCC1 (stereo not given)	0.885% [at 70.9 µM]
C=Cc1ccc(C=C)cc1	0.703%
CCC[Si](OC)(OC)OC	2.26%
CCc1ccc(C(=O)C(C)CN2CCCCC2)cc1 (stereo not given)	-2.39% [at 70.9 µM]
CCC(=O)O[C@]1(C(=O)COC)[C@@H](C)C[C@H]2[C@@H]3CCC4=CC(=O)C=C[C@]4(C)C3(F)[C@@H](O)C[C@@]21C (stereo not given in full)	4.19% [at 70.9 µM]
O=[N+]([O-])c1ccccc1CCO	1.42%
OCCc1ccncc1	0.488%
CNc1ccccc1	3.56%
CCCN(C1CCN(C(=O)C2CCNCC2)CC1)[C@@H]1CCc2ccc(OC)cc2C1	-6.98%
S=c1[nH][nH]c(=S)s1	1.89%
O=C1OC(=O)C2CC=CCC12 (stereo not given)	3.28%
OCCCO	2.07%
CS(C)=O	0.284%
CC(C)(C)NCC(O)COc1ccc(NC(=O)NC2CCCCC2)cc1 (stereo not given)	0.686% [at 70.9 µM]
CCCC(=O)OCc1ccccc1	11.7%
O=C(OC1C[C@H]2CC[C@@H](C1)[N+]21CCCC1)C(O)(c1ccccc1)c1ccccc1 (stereo not given in full)	-3.15% [at 70.9 µM]

SMILES	activity change, negative = cytotoxicity
O=C(O)c1ccccc1[N+](=O)[O-]	-0.329%
O=C1c2ccccc2C(=O)c2c1ccc(O)c2O	-11.9% [at 70.9 µM]
Nc1cccc2c(=O)[nH][nH]c(=O)c12	-11.7%
O=Cc1ccc(Cl)c([N+](=O)[O-])c1	13.1%
O=C(O)c1c2ccccc2cc2ccccc12	1.21%
C/C=C1\[C@H]2C=C(C)C[C@]1(N)c1ccc(=O)[nH]c1C2	3.1% [at 70.9 µM]
CCN(CCCCOC(=O)c1ccc(OC)c(OC)c1)C(C)Cc1ccc(OC)cc1 (stereo not given)	-5.25% [at 70.9 µM]
O=C(OCCN1CCOCC1)c1cccnc1Nc1cccc(C(F)(F)F)c1	-11.1% [at 70.9 µM]
CC(C)Oc1ccccc1O	1.18%
O=P(c1ccccc1)(c1ccccc1)c1ccccc1	4.41%
Cc1c(-c2cccnc2)c2ccccc2n1CCCCC(=O)O	3.26%
O=[N+]([O-])c1cccc(I)c1	-2.84%
CCCOC(C)=O	1.21%
C[C@H]1C[C@H]2[C@@H]3CCC4=CC(=O)C=C[C@]4(C)[C@@]3(F)[C@@H](O)C[C@]2(C)[C@@]1(O)C(=O)COP(=O)(O)O	-0.588%
O=C(O)c1ccccc1-n1cc(C(=O)O)c(=O)c2cc(Nc3c(F)cc(F)cc3Cl)c(Cl)cc21	-0.611%
CC(Cc1ccccc1)(NC(=O)CN)c1ccccc1 (stereo not given)	-1.53% [at 70.9 µM]
FC1(F)C(F)(F)C(F)(F)C2(F)C(F)(C1(F)F)C(F)(F)C(F)(F)C1(F)C(F)(F)C(F)(F)C(F)(F)C(F)(F)C12F (stereo not given)	1.7%
CCCC(=O)OCCC(C)C	-0.623%
CCCCCCCCNC	2.46%
O=C(O)c1cc(C(=O)O)cc([N+](=O)[O-])c1	7.87%
